Experimental data reported in paper PMC4336329 (PLoS ONE, 2015).
About 14,000 (4.5%) of roughly 310,000 compounds showed an effect of 50% or more. Effects have a minus sign here. The list comes from a sample in which strong results are over-represented; it also holds similar structures and randomly drawn compounds.

Molecular target: human ether-à-go-go-related gene (hERG) potassium channel (human, UniProt Q12809)
Experiment: primary screen, population patch clamp on CHO cells stably expressing hERG; higher = less effect of the substance
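Further: peak tail current of the secondary pulse compared with the same well before compound.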

human ether-à-go-go-related gene (hERG) potassium channel, sequence (Q12809 whole entry, looked up): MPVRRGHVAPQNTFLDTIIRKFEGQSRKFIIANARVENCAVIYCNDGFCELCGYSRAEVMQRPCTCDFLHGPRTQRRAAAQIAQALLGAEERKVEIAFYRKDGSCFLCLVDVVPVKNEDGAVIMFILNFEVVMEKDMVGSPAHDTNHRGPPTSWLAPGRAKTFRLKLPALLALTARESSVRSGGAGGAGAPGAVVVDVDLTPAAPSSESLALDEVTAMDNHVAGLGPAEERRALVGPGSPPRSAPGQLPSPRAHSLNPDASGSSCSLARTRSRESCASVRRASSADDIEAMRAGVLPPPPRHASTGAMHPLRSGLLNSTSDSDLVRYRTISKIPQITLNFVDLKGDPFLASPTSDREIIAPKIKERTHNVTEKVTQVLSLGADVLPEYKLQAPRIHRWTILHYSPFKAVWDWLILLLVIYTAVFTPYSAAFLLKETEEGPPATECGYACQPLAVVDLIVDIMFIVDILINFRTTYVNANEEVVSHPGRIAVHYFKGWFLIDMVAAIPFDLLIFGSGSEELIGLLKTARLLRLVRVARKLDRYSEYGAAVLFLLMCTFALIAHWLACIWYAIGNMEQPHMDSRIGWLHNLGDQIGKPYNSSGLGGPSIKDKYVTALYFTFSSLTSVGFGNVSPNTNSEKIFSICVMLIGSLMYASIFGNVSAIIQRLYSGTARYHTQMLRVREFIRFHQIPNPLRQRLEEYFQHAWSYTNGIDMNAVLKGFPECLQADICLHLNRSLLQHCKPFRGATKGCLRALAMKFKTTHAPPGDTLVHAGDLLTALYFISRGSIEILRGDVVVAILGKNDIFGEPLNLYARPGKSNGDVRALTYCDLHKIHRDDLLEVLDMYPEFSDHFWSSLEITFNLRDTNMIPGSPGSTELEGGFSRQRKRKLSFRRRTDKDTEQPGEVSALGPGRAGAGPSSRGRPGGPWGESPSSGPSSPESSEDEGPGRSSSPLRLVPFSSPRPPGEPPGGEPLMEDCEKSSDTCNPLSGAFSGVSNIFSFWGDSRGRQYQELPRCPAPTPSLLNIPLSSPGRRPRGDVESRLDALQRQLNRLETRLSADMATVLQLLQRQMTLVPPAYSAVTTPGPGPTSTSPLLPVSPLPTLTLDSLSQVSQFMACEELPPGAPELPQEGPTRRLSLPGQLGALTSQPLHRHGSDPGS

| SMILES | hERG current change (%, negative = inhibition) at 10uM [%] |
| --- | --- |
| Clc1ccc(CNCCc2ccc3c(c2)OCO3)cc1.O=C(O)C(=O)O | -56.1 |
| COc1ccc(CNC(=O)NC2CCCCC2)cc1 | 2.13 |
| COc1ccc(-c2nc(CSCC(=O)N3CCC(C(N)=O)CC3)c(C)o2)cc1OC | -0.184 |
| O=C(c1cc(-c2ccc(Cl)cc2)n(-c2ccc(Cl)c(Cl)c2)n1)N1CCOCC1 | -57 |
| CC(C)(C)c1ccc(C(=O)NCC2CCCN2S(=O)(=O)c2ccccc2)cc1 (stereo not shown) | -6.28 |
| Cc1ccccc1C(=O)N1CCN(c2ccc(NC(=O)c3cccs3)cc2)CC1 | 4.97 |
| COC(=O)c1ccc(CN2CCC(Oc3cccc(C(=O)N4CCOCC4)c3)CC2)cc1 | -22.7 |
| O=C(NCc1ccco1)c1ccc(Br)c(S(=O)(=O)N2CCCCC2)c1 | -53 |
| CCn1c(/C=C/Nc2ccccc2)[n+](CC)c2ccc(Cl)cc21.[I-] | -78.6 |
| CCOC(=O)CC1C(=O)NCCN1C(=O)c1ccc(Cl)cc1 (stereo not shown) | 12.9 |
| COCCSc1nnc(NC(=O)c2cc(C(=O)OC)cc([N+](=O)[O-])c2)s1 | 11.4 |
| CCOC(=O)C(=CNc1cc(C)ccc1-n1cccc1)C(=O)OCC | 2.05 |
| CN(C)C(=O)[C@@H]1C[C@H]1[C@@H](NC(=O)OCc1ccccc1)c1ccccc1 | -64.2 |
| CCN(CC(=O)NC(C)C)C(=O)c1ccc(S(=O)(=O)N(C)c2ccccc2OC)cc1 | -2.53 |
| COc1ccccc1NC(=O)N(CCN1CCCC1)Cc1cc2cc(C)ccc2[nH]c1=O | -64.8 |
| CCSc1nsc(NC(=O)Nc2ccc(F)cc2F)n1 | 24.1 |
| COc1ccc(-n2c(Cc3cccn3C)nnc2SCC(=O)Nc2cc(C)cc(C)c2)cc1 | -52.4 |
| O=C(NCCN1CCOCC1)c1sc2ccccc2c1Cl | -6.21 |
| CN1CCN(C2=Cc3ccccc3Sc3cc(F)c(F)cc32)CC1.CS(=O)(=O)O | -22.5 |
| O=C(Cc1cccs1)Nc1ccc(S(=O)(=O)N2CCCCC2)cc1 | 5.37 |
| Cc1ccc(OCc2cc(C(=O)NC(C)Cc3cccc(C)n3)no2)cn1 (stereo not shown) | 17.8 |
| CN(CCc1ccccn1)C(=O)c1ccc(OC2CCN(Cc3ccccn3)CC2)cc1 | 4.04 |

| SMILES | hERG current change (%, negative = inhibition) at 10uM [%] |
| --- | --- |
| O=C(NCc1ccc(Cl)cc1)c1cccc2c1C(=O)N(CC1CCCO1)C2 (stereo not shown) | -70.8 |
| COc1cc(SC)ccc1C(=O)N1CCN(Cc2ccc3c(c2)OCO3)CC1 | -34.3 |
| CCOC(=O)N1CCN(CC(O)COc2ccc(C)c(C)c2)CC1.Cl (stereo not shown) | 6.64 |
| Cl.c1ccc(NNC2=NCCCCC2)cc1 | 8.92 |
| O=C(Nc1ccc(Br)cc1F)c1ccc2c(c1)OCCO2 | 12.3 |
| C=CCc1cc(C)ccc1OCC(O)CN1CCN(c2ccccc2)CC1 (stereo not shown) | -47.5 |
| S=C(Nc1ccccn1)NC1CCCC1 | -17.6 |
| COc1ccccc1C(=O)Nc1nc(N)n(-c2ccccc2)n1 | 13.8 |
| CCN(CC)CCSc1nc2ccccc2n1Cc1ccccc1.Cl | -74.1 |
| CCOC(=O)c1c(NC(=O)C2CCCO2)sc(C(=O)OC(C)(C)C)c1C (stereo not shown) | 9.29 |
| O=C(O)c1cnc(-c2ccccc2)nc1Sc1ccccc1 | 14.2 |
| Cc1cc([N+](=O)[O-])cc(C)c1OCC(=O)N/N=C/c1ccc(OC(=O)c2ccccc2Br)cc1 | 4.23 |
| COc1ccc(CCNC(=O)c2c(O)c3ccccc3n(C)c2=O)cc1 | -12.1 |
| O=C(O)c1ccc2c(c1)C1C=CCC1C(c1cc3c(cc1Br)OCO3)N2 (stereo not shown) | 21.2 |
| C=CCNC(=O)C1CCN(S(=O)(=O)c2ccc(Br)cc2)CC1 | -58.7 |
| COc1ccc(CCN2C(=O)c3ccccc3NC2c2cc(Cl)c(O)c(OC)c2)cc1 (stereo not shown) | -4.85 |
| Cc1ccccc1CC1(CO)CCCN(C(=O)c2cccc(Cl)c2)C1 (stereo not shown) | 1.01 |
| COC(=O)COc1coc(CN2CCN(c3cccc(Cl)c3)CC2)cc1=O | -11.4 |
| O=C(C1CCC1)N1CCN(c2ccccc2)CC1 | 13.6 |
| COc1ccc(S(=O)(=O)N2CCC(C(=O)NCCC(=O)NCc3cccc(OC)c3)CC2)cc1 | -4.05 |
| CC(C)C1NC(=S)N(Cc2ccccc2)C1=O (stereo not shown) | 5.2 |
| Cc1ccc(OCC(O)CN2CCCC2)cc1 (stereo not shown) | 11.5 |

| SMILES | hERG current change (%, negative = inhibition) at 10uM [%] |
| --- | --- |
| Nc1ccc(-c2nc3ccc(N)cc3[nH]2)cc1 | 7.85 |
| CCOc1ccc(-c2cnc3ccccc3n2)cc1 | 14.3 |
| Cc1cc(C)c(C#N)c(Nc2ccc3c(c2)OCCO3)n1 | 5.17 |
| C=CCSc1nnc(NC(=O)c2cccc(S(=O)(=O)N3CCOCC3)c2)s1 | -11.1 |
| O=C(Nc1ccccc1C(=O)NCCCN1CCOCC1)c1ccc(Cl)cc1 | -15.5 |
| O=C(c1ccco1)N1CCN(C(=O)c2ccc(COc3ccc(Cl)cc3Cl)o2)CC1 | -70.4 |
| CCCCCn1c(CCNC(=O)c2cccs2)nc2ccccc21 | -52.5 |
| O=C(Nc1ncnc2sc3c(c12)CCCC3)c1ccncc1 | -14.2 |
| COc1ccc(/C=N/NC(=O)c2ccccc2OC)cc1COc1ccccc1[N+](=O)[O-] | 8.94 |
| Cc1cc(C(=O)NC2CCCc3c2cnn3-c2ccc(C(C)(C)C)cc2)n[nH]1 (stereo not shown) | -5.84 |
| COc1ccc(-c2cc(N)n(CCC#N)n2)c(OC)c1 | 4.12 |
| CCOC(=O)c1[nH]c2ccc(Br)cc2c1NC(=O)CCN1CCC(C)CC1 | -69.1 |
| CC1CCC[C@H](O)CCCCCc2cc(O)cc(O)c2C(=O)O1 (stereo partly shown) | 5.64 |
| COc1ccc(CN2CCCC(C(=O)Nc3cccc(-n4cnnn4)c3)C2)c(C)c1C (stereo not shown) | -62.7 |
| O=C1C2ON(c3ccccc3)C(c3cccnc3)C2C(=O)N1c1ccccc1 (stereo not shown) | 18.1 |
| COc1ccc(C2(c3ccc(OC)cc3)NC(=O)N(CC(=O)NC3(C#N)CCCCC3)C2=O)cc1 | -42.4 |
| O=C(NCCCN1CCOCC1)c1ccc(CS(=O)(=O)c2c(Cl)cccc2Cl)o1 | 2.35 |
| NNC(=O)C1CC1c1ccc(Cl)cc1 (stereo not shown) | 9.11 |
| C=CCn1c(O)c(C=Nc2ccc(N(CC)CC)cc2)c(=O)[nH]c1=O | -7.13 |
| COc1ccc2[nH]c3c(c2c1)CCNC3=O | 7.33 |
| O=C(c1cc(COc2cccc(C(F)(F)F)c2)on1)N1CCC(c2ccncc2)CC1 | -78.8 |
| CCN(CC)S(=O)(=O)c1ccc2[nH]c(=O)cc(C(=O)NCC3CCCO3)c2c1 (stereo not shown) | -10.3 |

| SMILES | hERG current change (%, negative = inhibition) at 10uM [%] |
| --- | --- |
| CCn1c2ccccc2c2cc(CNCc3ccc(OC)cc3OC)ccc21.O=C(O)C(=O)O | -76.2 |
| O=C(Cn1nc(C(=O)O)c2ccccc2c1=O)NCC1CCCO1 (stereo not shown) | 20 |
| COc1ccc(OC)c(CN2CCN(Cc3cccc4ccccc34)CC2)c1.O=C(O)C(=O)O | -65.2 |
| Cc1cc(C)cc(NC(=O)CSc2nnc(-c3cc(C)[nH]n3)n2N)c1 | 12.5 |
| CCCNC(=O)c1cc(Cl)c(NC(=O)C2=C(C)OCCS2)cc1OC | -14.5 |
| COc1cccc(N2CCN(C3CC(=O)N(c4cccc(Cl)c4)C3=O)CC2)c1 (stereo not shown) | -14.4 |
| CC(=O)Nc1ccc(N(C(=O)Cc2cccs2)C(C(=O)NC2CCCC2)c2ccncc2)cc1 (stereo not shown) | 9.17 |
| CCOC(=O)Nc1ccc(C(=O)c2ccncc2)cc1 | 14.7 |
| COCc1[nH]nc2c1C(C1C=CCCC1)C(C#N)=C(N)O2 (stereo not shown) | -8.37 |
| O=C(CCN1C(=O)c2ccccc2C1=O)N1CCCCCC1 | 0.431 |
| CCCOc1ccccc1N/C(=N\S(=O)(=O)c1ccc(C)cc1)Nc1nc(C)cc(C)n1 | 26.1 |
| CC(=O)c1cccc(CN2CCC(C(=O)Nc3cccc(-c4ccn[nH]4)c3)CC2)c1 | -3.45 |
| O=C(Nc1cccc(F)c1)C1CCN(C(=O)c2ccc(Cl)cc2)CC1 | -49.4 |
| COc1ccc(/C=C(\C#N)C(=O)OCC(=O)NCc2ccccc2Cl)cc1 | 6.86 |
| Cc1cc(N2C(=O)CC(N3CCN(c4ccc(C(=O)c5cccs5)cc4)CC3)C2=O)no1 (stereo not shown) | -37.3 |
| CS(=O)(=O)Nc1ccc(S(=O)(=O)N2CCCCCC2)cc1 | -65.4 |
| Cc1ccc(CN2CCc3[nH]c(=O)[nH]c(=O)c3C2)cc1 | 17.5 |
| Cc1ccc(Cn2nnnc2CN2CCC(NC(=O)c3ccc(Br)cc3)CC2)cc1 | -44.7 |
| C[C@H]1CN=C(Nc2ccccc2)N1CCc1ccc(F)cc1 | -46.3 |
| COc1ccc(-c2ccc(SCC(=O)NC3CCCCC3)nn2)cc1OC | 16.4 |
| CC1(C)N([O-])C(c2ccccc2)=C[N+](=O)C1(C)C | 1.38 |
| CCN1CCN(C(=O)c2cc3sccc3n2CC(=O)c2ccccc2)CC1 | -45.5 |
